# Sampled rows, rich in hits. Any-hit rate of the full collection: about 7.9%.
# HT1080NT lethal = kills 2HG-producing HT-1080-NT fibrosarcoma cells; HT-1080-NT fibrosarcoma viability, CellTiter-Glo ATP luminescence, 48 h; Potency, µM (titrated, usually from 46.1 µM), for the others: top-dose activity, negative = less viability, most hits filed as cytotoxic; 360,000 tested, 1.6% active;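 note: NT is the 2HG producing partner of a matched IDH1 knockdown line; 0% = DMSO-treated cells and -100% = media-only wells without cells; nearly all actives have a fitted effect of over 55% in size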
#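 HT-1080-NT; 750 cells/well; 5% FBS RPMI; 48 h compound, 37 degrees C; CellTiter-Glo luminescence; curve fitting and curve-class assignment.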
# MCF10A rerep = inducers of DNA re-replication in MCF 10A breast cells; MCF 10A DNA re-replication, Hoechst nuclear intensity, 48 h; AID 624296; Potency, µM (top dose mostly 46.1 µM), for the others: at the top dose activity, positive = re-replication, most hits filed as activators; 350,000 tested, 2.9% active; note: % of control where 0% means no effect; nearly all actives have a fitted effect of over 50% in size
# KB-3-1 cytotox = kills parental KB-3-1 adenocarcinoma cells. KB-3-1 viability, CellTiter-Glo ATP luminescence, 72 h. Potency, µM (series often up to 46.1 µM), usual class: cytotoxic. 400,000 tested, 1.4% active. AID 1347075; note: % is set by controls: 0 for no effect and ±100 for the full control effect; nearly all actives have a fitted effect of over 60% in size
#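 Parental KB-3-1 viability, qHTS format: 72 h compound exposure, 37 °C; CellTiter-Glo; media-only wells and DMSO plates as controls; concentration-effect fits on corrected data.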
# KB-V1 cytotox = kills drug-selected multidrug resistant KB-V1 cells | KB-V1 MDR cells viability, CellTiter-Glo, 72 h | Potency, µM (series often up to 46.1 µM), hits mostly cytotoxic | AID 1347076 | 400,000 tested, 3.4% active; note: % is set by controls: 0 for no effect and ±100 for the full control effect; nearly all actives have a fitted effect of over 60% in size
#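 Cytotoxicity toward P-gp-expressing KB-V1 cells was determined as loss of CellTiter-Glo luminescence after 72 h at 37 degrees C. Compounds were tested in quantitative HTS format across a concentration range, with curves fitted to normalized data.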
# SW480 rereplic = induces DNA re-replication in SW480 colon adenocarcinoma cells | 340,000 tested, 1.8% active | Potency, µM (titrated, usually from 46.1 µM), without a hit: at the top dose re-replication activation, hits mostly activators | SW480 DNA re-replication, Hoechst DNA content imaging, 48 h; note: % of control where 0% means no effect; nearly all actives have a fitted effect of over 55% in size
#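 Per well, 250 cells were exposed to pinned compound for 48 hr. Nuclear DNA was visualised with Hoechst (40 min, 37 C) and total object intensity recorded by fluorescence scanning.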
# HT1080 IDH1KD tx = toxicity to HT-1080 IDH1 knockdown cells (counter line); AID 686971; 360,000 tested, 2% active; HT-1080 IDH1 knockdown viability, ATP luminescence, 48 h; Potency, µM (highest dose often 46.1 µM), for inactives: top-dose activity, negative = toxicity, hits mostly cytotoxic;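 note: 0% = DMSO wells and -100% = cell-free medium wells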
#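 Assay cells: HT-1080 with IDH1 knockdown, 750 per well, RPMI/5% FBS. Exposure: 48 h at 37 °C following 2 h pre-incubation. Read: CellTiter-Glo luminescence; fitted concentration-response, curve class assigned.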
# Numbers without * were called inactive; i = inactive; ? = inconclusive; nt = no result given. Calls come from the whole dose curve; as a rule, active = well fitted curve in the direction sought with a large enough effect; inconclusive = small, poorly fitted or top-dose-only effect, or another doubt; inactive = no such curve, though single readings can be large; an effect the other way counts as inactive or inconclusive. Potency is the fitted concentration of half-maximal effect.
SMILES,HT1080NT lethal,MCF10A rerep,KB-3-1 cytotox,KB-V1 cytotox,SW480 rereplic,HT1080 IDH1KD tx
CN(C)c1ccc(/C=C/c2sc3ccccc3[n+]2Cc2ccccc2)cc1,nt,nt,i,?,nt,nt
O=C(CCc1nc2ccccc2c(=O)[nH]1)Nc1ccc(Cl)c(Cl)c1,-14%,20%,i,21µM*,-107%,?
Cc1ccc(Cn2c(CN3CCN(c4cccc(Cl)c4)CC3)nc3c2c(=O)n(C)c(=O)n3C)cc1,nt,nt,i,i,nt,nt
CCC(=O)[C@@H](C)[C@@H](OC(C)=O)[C@H](C)C[C@@H](C)[C@H]1OC(=O)C[C@@]2(O)CC=C(C)C(O2)C(C)=CCCC[C@H](O[C@H]2C[C@@H](OC(N)=O)[C@H](OC(C)=O)[C@@H](C)O2)C=C[C@H](C)C[C@H]1C,-5%,nt,1.3µM*,i,nt,1%
CCN(CC)c1ccc(/C=N/NC(=O)c2nnn(-c3nonc3N)c2C(C)C)c(O)c1,?,18µM*,1.3µM*,i,23µM*,1.3µM*
CCOc1cc(/C=N\O)cc(Cl)c1OCC,-12%,0%,i,i,-2%,-3%
CCn1cc(C(=O)N2CCN(c3ccc(C)cc3)C(C)C2)c(=O)c2cc(S(=O)(=O)N3CCCC3)ccc21 (stereo not given),nt,nt,i,i,nt,nt
CCOc1cc(C(=O)N/N=C/C2CC=CCC2)cc(OCC)c1OCC (stereo not given),-1%,?,i,i,23µM*,-16%
O=C1Nc2c(Cl)cccc2C1=O,?,nt,i,i,nt,?
COc1ccc(CC2=C(O)c3ccccc3C(=O)C2=O)cc1,?,14%,i,i,1%,?
COc1ccccc1CNC(=O)Nc1nc(C(N)Cc2ccc(Cl)cc2)cs1 (stereo not given),15µM*,nt,?,i,nt,21µM*
Cc1cc(SCC(=O)N/N=C/c2ccc(O)cc2O)c(C)cc1Br,-28%,13%,?,10µM*,?,?
N=c1c2c(-c3ccccc3)c(-c3ccccc3)n(Cc3ccco3)c2ncn1Cc1ccco1,16µM*,?,16µM*,?,2%,21µM*
Cc1ccc(Cc2c(-c3ccco3)nc3ccc(Br)cn23)cc1,18µM*,nt,i,i,nt,16µM*
CCc1nnc(NC(=O)CSc2nnc(-c3ccccc3O)n2-c2ccc(C)cc2C)s1,4.6µM*,9.2µM*,?,18µM*,18µM*,?
CC(C)Cc1cc(C(=O)Nc2sc3c(c2C#N)CCCC3)no1,5%,19%,i,i,-2%,7%
CC1Cc2nc(SCC(=O)N3CCOCC3)n(C)c(=O)c2S1 (stereo not given),2%,-2%,i,i,-20%,6%
Cc1ccc(OCC(=O)NCC(=O)OCc2cc(=O)n3nc(C(C)C)sc3n2)cc1,nt,nt,i,?,nt,nt
CCOC(=O)C1=C[C@@H](C(C)C)N(S(=O)(=O)c2ccc([N+](=O)[O-])cc2)[C@H]1c1ccccc1,0%,nt,12µM*,?,nt,-19%
CC(C)(C)S(=O)(=O)/C(C#N)=N/Nc1ccc(Cl)cc1,?,?,?,?,1%,?
CCCOc1ccc(C(=O)Nc2nc(C)c(Cc3ccc4c(c3)OCO4)s2)cc1,-14%,?,?,i,?,?
COc1ccccc1NC(=O)C/C(N)=N/OCC(=O)Nc1cccc(Cl)c1,8%,-5%,i,18µM*,-3%,12%
COc1ccccc1CCn1cnc(-c2ccc(Br)cc2)c1C(C)C,23µM*,nt,?,?,nt,23µM*
Cc1ccc(NC(=O)CN(c2ccccc2)S(=O)(=O)N(C)C)cc1,-7%,3%,i,15µM*,-1%,-2%
CC(=NNC(=O)COc1cccc(C)c1)c1cccnc1,8%,4%,i,16µM*,-4%,9%
Cc1ccc(C(=O)Nc2ccc(S(=O)(=O)N3CCCC3)cc2)o1,-13%,-1%,i,?,2%,-5%
C/C(=N\Nc1nc(C)cc(-c2ccccc2)n1)c1ccccc1,-28%,1%,i,6.5µM*,?,?
Cc1ccc(-c2nnc(Sc3nc4ccccc4o3)c3ccccc23)cc1,?,8.2µM*,i,i,?,11µM*
O=C1c2ccccc2C(=O)N1CC(=O)N1c2ccccc2Sc2ccc(C(F)(F)F)cc21,2%,14%,i,18µM*,0%,-2%

# Screens: PubChem, National Center for Advancing Translational Sciences (NCATS)
